In PubChem BioAssay (NCATS):
Records with an inconclusive call do not appear. Entries that show only a call come without a potency. Calls of active or inactive are those of the source. Unless noted, the call rests on the fitted dose curve.

How the values were obtained:
[1] = qHTS for Inhibitors of the Functional Ribonucleoprotein Complex (vRNP) of Lassa (LASV) Arenavirus: LASV Primary Screen - GLuc reporter signal (AID 1347082; calls by dose curve; tested in HEK293 reporter line; further: nearly all actives have a fitted effect of over 60% in size)
[2] = qHTS for Inhibitors of the Functional Ribonucleoprotein Complex (vRNP) of Lassa (LASV) Arenavirus: Viability assay - alamar blue signal for LASV Primary Screen (AID 1347083; calls by dose curve; tested in HEK293 reporter line; further: nearly all actives have a fitted effect of over 80% in size)
[3] = qHTS for Inhibitors of the Functional Ribonucleoprotein Complex (vRNP) of Lymphocytic Choriomeningitis Arenaviruses (LCMV): Viability assay - alamar blue signal for LCMV Primary Screen (AID 1347085; calls by dose curve; tested in HEK293 reporter line; further: nearly all actives have a fitted effect of over 80% in size)
[4] = molecular target: Nucleoprotein (Lymphocytic choriomeningitis virus (strain Armstrong)) (UniProt P09992); experiment: qHTS for Inhibitors of the Functional Ribonucleoprotein Complex (vRNP) of Lymphocytic Choriomeningitis Arenaviruses (LCMV): LCMV Primary Screen - GLuc reporter signal (AID 1347086); further: nearly all actives have a fitted effect of over 70% in size
Potency means the concentration at half of the fitted maximal effect.

Chain of Nucleoprotein (Lymphocytic choriomeningitis virus (strain Armstrong)) (P09992 whole entry, looked up): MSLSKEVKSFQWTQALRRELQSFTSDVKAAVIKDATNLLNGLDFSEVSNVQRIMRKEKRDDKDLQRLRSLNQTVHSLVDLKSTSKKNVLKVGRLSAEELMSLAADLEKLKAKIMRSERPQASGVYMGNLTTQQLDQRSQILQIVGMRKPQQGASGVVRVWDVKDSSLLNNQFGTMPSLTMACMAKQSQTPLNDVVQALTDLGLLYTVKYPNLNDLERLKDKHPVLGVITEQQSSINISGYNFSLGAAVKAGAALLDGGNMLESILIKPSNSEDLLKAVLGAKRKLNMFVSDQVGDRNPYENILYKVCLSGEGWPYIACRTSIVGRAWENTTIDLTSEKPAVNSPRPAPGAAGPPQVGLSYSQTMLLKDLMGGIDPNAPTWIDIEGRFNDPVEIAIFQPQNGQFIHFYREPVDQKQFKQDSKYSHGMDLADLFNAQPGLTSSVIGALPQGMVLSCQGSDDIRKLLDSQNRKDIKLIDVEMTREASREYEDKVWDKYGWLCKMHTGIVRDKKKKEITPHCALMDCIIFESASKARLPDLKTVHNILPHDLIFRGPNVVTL

COc1cc2c(cc1OC)CC(=O)N(CCCN(C)C[C@H]1Cc3cc(OC)c(OC)cc31)CC2
Potency [1]: inactive | Potency [2]: inactive | Potency [3]: inactive

COc1ccc2c(c1)c1c3n2CCN(C)C3=NCC1
Potency [1]: inactive | Potency [2]: inactive | Potency [3]: inactive | Potency [4]: inactive

CC(C)(C)C(O)/C=C/c1ccc2c(c1)OCO2 (configuration not stated)
Potency [1]: inactive | Potency [2]: inactive | Potency [3]: inactive | Potency [4]: inactive

c1ccc2occc2c1
Potency [1]: inactive | Potency [2]: inactive | Potency [3]: inactive | Potency [4]: inactive

COc1ccc2c(c1)CC[C@@H](CN(C)CC(=O)O)[C@H]2c1ccccc1
Potency [1]: inactive | Potency [2]: 10900 nM (active) | Potency [3]: 4850 nM (active)

C1=CCOCc2cc(ccc2OCCN2CCCC2)Nc2nccc(n2)-c2cccc(c2)OCC1
Potency [1]: 12200 nM (active) | Potency [2]: 7690 nM (active) | Potency [3]: 24300 nM (active)

CC(=O)NC(C)c1ccc(Oc2ccc(OC(C)C)cc2)cc1 (configuration not stated)
Potency [1]: inactive | Potency [2]: inactive | Potency [3]: inactive | Potency [4]: inactive

CCCCCCCCOc1ccc(C(=O)c2ccccc2)c(O)c1
Potency [1]: inactive | Potency [2]: inactive | Potency [3]: inactive | Potency [4]: inactive

C=CC(=O)Nc1cc2c(Nc3ccc(F)c(Cl)c3)ncnc2cc1C#CC(C)(C)N1CCN(C)CC1
Potency [1]: inactive | Potency [2]: inactive | Potency [3]: inactive | Potency [4]: inactive

C[C@@]12O[C@@H](C[C@]1(O)CO)n1c3ccccc3c3c4c(c5c6ccccc6n2c5c31)CNC4=O
Potency [1]: 9680 nM (active) | Potency [2]: 432 nM (active) | Potency [3]: 21700 nM (active)

NC(=O)c1ccc(N(C(N)=O)c2c(F)cccc2F)nc1-c1ccc(F)cc1F
Potency [1]: inactive | Potency [2]: 34300 nM (active) | Potency [3]: 17200 nM (active)

O=C(Nc1ccc(OC(F)(F)F)cc1)c1sccc1NCc1ccnc2ccccc12
Potency [1]: inactive | Potency [2]: inactive | Potency [3]: inactive | Potency [4]: inactive

CC(C)(C)C(=O)Oc1ccc2c(c1)nc(NC(=O)c1cccc([N+](=O)[O-])c1)n2CCCO
Potency [1]: inactive | Potency [2]: inactive | Potency [3]: inactive | Potency [4]: inactive

CC(NCc1ccc2c(c1)nc(NC(=O)c1ccc(-c3cn[nH]c3)s1)n2CC(C)(C)O)C(C)(C)C (configuration not stated)
Potency [1]: 1930 nM (active) | Potency [2]: 485 nM (active) | Potency [3]: 1720 nM (active)

CS(=O)(=O)c1cccc(CNc2nc(Nc3ccc4c(c3)CCC(=O)N4)ncc2C(F)(F)F)c1
Potency [1]: inactive | Potency [2]: 38500 nM (active) | Potency [3]: inactive | Potency [4]: inactive

COc1ncc(-c2ccc3nccc(-c4ccnnc4)c3c2)cc1NS(=O)(=O)c1ccc(F)cc1F
Potency [1]: 48.5 nM (active) | Potency [2]: 9.7 nM (active) | Potency [3]: 17.2 nM (active) | Potency [4]: 34.3 nM (active)

COc1ccc(CCN2CCN(CCCc3ccccc3)CC2)cc1OC
Potency [1]: inactive | Potency [2]: inactive | Potency [3]: inactive | Potency [4]: inactive

N=C1N=C(N)c2cc3ccccc3cc21
Potency [1]: inactive | Potency [2]: inactive | Potency [3]: inactive | Potency [4]: inactive

CCOc1cc2ncc(C#N)c(Nc3ccc(F)c(Cl)c3)c2cc1NC(=O)C=CCN(C)C
Potency [1]: 10900 nM (active) | Potency [2]: 1930 nM (active) | Potency [3]: 19300 nM (active) | Potency [4]: 24300 nM (active)

NC(CO)C(=O)NNCc1ccc(O)c(O)c1O (configuration not stated)
Potency [1]: inactive | Potency [2]: inactive | Potency [3]: inactive | Potency [4]: inactive

Brc1ccccc1-c1ccccc1
Potency [1]: inactive | Potency [2]: inactive | Potency [3]: inactive | Potency [4]: inactive

CNC(=O)c1cc(Oc2ccc(NC(=O)Nc3cc(C(C)(C)C)nn3-c3ccc4ncccc4c3)c(F)c2)ccn1
Potency [1]: 7690 nM (active) | Potency [2]: 19300 nM (active) | Potency [3]: 24300 nM (active)

CC(C)(C)c1cnc(CSc2cnc(NC(=O)C3CCNCC3)s2)o1
Potency [1]: 6110 nM (active) | Potency [2]: 968 nM (active) | Potency [3]: 968 nM (active)

Cc1ccc(C(N)=O)cc1Nc1nccc(-c2cn(C(C)C)c3cnccc23)n1
Potency [1]: 24300 nM (active) | Potency [2]: 15300 nM (active) | Potency [3]: 21700 nM (active)

COc1ccccc1N1CCN(CC(O)COc2cc(OC)c(OC)c(OC)c2)CC1 (configuration not stated)
Potency [1]: inactive | Potency [2]: inactive | Potency [3]: inactive | Potency [4]: inactive

C[C@@H](O[C@H]1OCCN(Cc2n[nH]c(=O)[nH]2)[C@@H]1c1ccc(F)cc1)c1cc(C(F)(F)F)cc(C(F)(F)F)c1
Potency [1]: inactive | Potency [2]: inactive | Potency [3]: inactive | Potency [4]: inactive

CC(=O)OCCN1C(=O)c2c(C)nc3ccc(S(=O)(=O)N4CCOCC4)cc3c2C1=O
Potency [1]: inactive | Potency [2]: inactive | Potency [3]: inactive

O=C(O)[C@@H](c1ccc(OCc2ccc3ccccc3n2)cc1)C1CCCC1
Potency [1]: inactive | Potency [2]: inactive | Potency [3]: inactive | Potency [4]: inactive

Cc1cccc(C#Cc2ccccc2)n1
Potency [1]: inactive | Potency [2]: inactive | Potency [3]: inactive | Potency [4]: inactive

C[C@@H](N)C(=O)O
Potency [1]: inactive | Potency [2]: inactive | Potency [3]: inactive | Potency [4]: inactive

Nc1nc2ccc([N+](=O)[O-])cc2s1
Potency [1]: inactive | Potency [2]: inactive | Potency [3]: inactive

CC[C@@H](C)[C@H](NC(=O)[C@H](CC1CCCCC1)NC(=O)c1ccno1)C(=O)N1CCC2(CCc3ccccc32)CC1
Potency [1]: inactive | Potency [2]: inactive | Potency [3]: inactive | Potency [4]: inactive

C[N+]1(C)C2CC(OC(=O)[C@H](CO)c3ccccc3)CC1C1OC12 (some centres not stated)
Potency [1]: inactive | Potency [2]: inactive | Potency [3]: inactive | Potency [4]: inactive

CC(=O)NCCC(=O)N[C@@H](CCC(N)=O)C(=O)N[C@@H](CO)C(=O)N[C@@H](CCC(N)=O)C(=O)N[C@@H](CCC(N)=O)C(=O)N[C@H](C(=O)N[C@@H](Cc1ccccc1)C(=O)N[C@]1(C)CCCCCCC=CCCC[C@@](C)(C(=O)N[C@@H](CCC(N)=O)C(=O)N[C@@H](CC(N)=O)C(N)=O)NC(=O)[C@H](CC(C)C)NC(=O)[C@H](CC(C)C)NC(=O)[C@@H](CCCNC(=N)N)NC(=O)[C@H](Cc2c[nH]c3ccccc23)NC(=O)[C@H](CC(C)C)NC(=O)[C@H](CC(N)=O)NC1=O)[C@H](C)O
Potency [1]: inactive | Potency [2]: inactive | Potency [3]: inactive | Potency [4]: inactive

CCc1cc(Nc2nccc(-c3c(-c4ccc(OC)c(C(=O)Nc5c(F)cccc5F)c4)nc4ccccn34)n2)c(OC)cc1N1CCC(N2CCN(S(C)(=O)=O)CC2)CC1
Potency [1]: inactive | Potency [2]: inactive | Potency [3]: 21700 nM (active)

S=c1[nH]c2ccccc2s1
Potency [1]: inactive | Potency [2]: inactive | Potency [3]: inactive | Potency [4]: inactive

NC(CO)(CO)CCc1ccc(Sc2cccc(OCc3ccccc3)c2)cc1Cl
Potency [1]: inactive | Potency [2]: inactive | Potency [3]: inactive | Potency [4]: inactive

C=CCNC(N)=S
Potency [1]: inactive | Potency [2]: inactive | Potency [3]: inactive | Potency [4]: inactive

O=c1cc(CN2CCOCC2)occ1OCCCCCSc1ccnc2cc(C(F)(F)F)ccc12
Potency [1]: 21700 nM (active) | Potency [2]: 1930 nM (active) | Potency [3]: 273 nM (active) | Potency [4]: 1220 nM (active)

CCN(CC)CCNC(=O)c1ccc(NC(C)=O)cc1
Potency [1]: inactive | Potency [2]: inactive | Potency [3]: inactive | Potency [4]: inactive

CN(C)CCN(C)C(=O)c1ccc(NC(=O)Nc2ccc(-c3nc(N4CCOCC4)c4ccn(CC(F)(F)F)c4n3)cc2)cc1
Potency [1]: 48.5 nM (active) | Potency [2]: 48.5 nM (active) | Potency [3]: 43.2 nM (active) | Potency [4]: 76.9 nM (active)

CC1=C(CO)C(=O)O[C@@H]([C@@H](C)[C@H]2CC[C@H]3[C@@H]4C[C@H]5O[C@]56[C@@H](O)C=CC(=O)[C@]6(C)[C@@H]4CC[C@]23C)C1
Potency [1]: 863 nM (active) | Potency [2]: 3060 nM (active) | Potency [3]: 3850 nM (active) | Potency [4]: 1530 nM (active)

CN(C)c1ccc(C2Nc3ccc4ccccc4c3C3=C2C(=O)CC(C)(C)C3)cc1Br (configuration not stated)
Potency [1]: inactive | Potency [2]: inactive | Potency [3]: inactive | Potency [4]: inactive

CC1(C)CCC(c2ccc(Cl)cc2)=C(CN2CCN(c3ccc(C(=O)NS(=O)(=O)c4ccc(N[C@H](CCN5CCOCC5)CSc5ccccc5)c(S(=O)(=O)C(F)(F)F)c4)cc3)CC2)C1
Potency [1]: inactive | Potency [2]: inactive | Potency [3]: inactive | Potency [4]: inactive

CN1C(=O)CC[C@H]1c1cccnc1
Potency [1]: inactive | Potency [2]: inactive | Potency [3]: inactive | Potency [4]: inactive

CCCCCN(CCC12CC3CC(CC(C3)C1)C2)C(=O)NCCCc1ccncc1
Potency [1]: inactive | Potency [2]: inactive | Potency [3]: inactive | Potency [4]: inactive

C[C@]12CC[C@H](O)CC1=CC[C@@H]1[C@H]2CC[C@]2(C)C(c3cccnc3)=CC[C@H]12
Potency [1]: inactive | Potency [2]: inactive | Potency [3]: inactive | Potency [4]: inactive

CC1(C)Cc2c(-c3ccccc3)c(-c3ccc(Cl)cc3)c(CC(=O)O)n2C1
Potency [1]: inactive | Potency [2]: inactive | Potency [3]: inactive | Potency [4]: inactive

OCCn1cc(-c2cnc3nnn(Cc4ccc5ncccc5c4)c3n2)cn1
Potency [1]: inactive | Potency [2]: inactive | Potency [3]: inactive | Potency [4]: inactive

CC1=C(C/C=C(\C)CCC[C@H](C)CCC[C@H](C)CCCC(C)C)C(=O)c2ccccc2C1=O
Potency [1]: inactive | Potency [2]: inactive | Potency [3]: inactive | Potency [4]: inactive

CN(C)C1CCN(C(=O)c2ccc(NC(=O)Nc3nc(N4CCOCC4)nc(N4CCOCC4)n3)cc2)CC1
Potency [1]: 243 nM (active) | Potency [2]: 68.5 nM (active) | Potency [3]: 61.1 nM (active) | Potency [4]: 96.8 nM (active)

C1Cc2[nH]nc(-c3nn[nH]n3)c2C1
Potency [1]: inactive | Potency [2]: inactive | Potency [3]: inactive | Potency [4]: inactive

CCOC(=O)c1c(C)n(C)c2ccc(O)cc12
Potency [1]: inactive | Potency [2]: inactive | Potency [3]: inactive | Potency [4]: inactive

Nc1ccc(S(=O)(=O)Nc2ccccc2)cc1
Potency [1]: inactive | Potency [2]: inactive | Potency [3]: inactive | Potency [4]: inactive

CCC(=O)N[C@H]1CC[C@H](C(=O)N(C)c2ccc(-c3nc4ccccc4o3)cc2)C1
Potency [1]: 9680 nM (active) | Potency [2]: 3430 nM (active) | Potency [3]: 2170 nM (active) | Potency [4]: 3430 nM (active)

Cc1cn(-c2cc(NC(=O)c3ccc(C)c(Nc4nccc(-c5cccnc5)n4)c3)cc(C(F)(F)F)c2)cn1
Potency [1]: inactive | Potency [2]: inactive | Potency [3]: inactive | Potency [4]: inactive

CCCCCCCCCCC(CO)CCCCCCCC (configuration not stated)
Potency [1]: inactive | Potency [2]: inactive | Potency [3]: inactive | Potency [4]: inactive

Cc1cc(SCc2sc(-c3ccc(C(F)(F)F)cc3)nc2C)ccc1OCC(=O)O
Potency [1]: inactive | Potency [2]: inactive | Potency [3]: inactive | Potency [4]: inactive

O=C(Nc1cccc(C2=NCCN2)c1)Nc1cccc(C2=NCCN2)c1
Potency [1]: inactive | Potency [2]: inactive | Potency [3]: inactive | Potency [4]: inactive

OCCC#Cc1nc(-c2ccc(F)cc2)c(-c2ccncc2)n1CCCc1ccccc1
Potency [1]: inactive | Potency [2]: inactive | Potency [3]: inactive | Potency [4]: inactive

CCC(=O)N1CCN(c2ccc(-n3c(=O)ccc4cnc5ccc(-c6cnc7ccccc7c6)cc5c43)cc2C(F)(F)F)CC1
Potency [1]: 38.5 nM (active) | Potency [2]: 15.3 nM (active) | Potency [3]: 27.3 nM (active) | Potency [4]: 68.5 nM (active)
